Our source for the Potency and max activation values is PubChem BioAssay (Tox21).

Values without a mark were called inactive. Records with an inconclusive call do not appear. Active and inactive are the calls of the source. Calls follow the shape of the dose curve; as a rule, active = well fitted curve in the direction sought with a large enough effect in the repeat runs; inconclusive = weak or mixed curves; inactive = no such curve, though single readings can be large; an effect the other way counts as inactive or inconclusive.

Assay [1] in a line: Caspase-3/7 induction in CHO-K1 cells by small molecules, qHTS assay (AID 1346980). Also: nearly all actives have a fitted effect of over 15% in size. In short, it runs like this:
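Wild-type cells were seeded at 1,500 per well and settled 5 hr at 37 C, 5% CO2, then exposed to DMSO-dissolved compounds for 17 hr. Caspase-Glo 3/7 reagent was added, and luminescence was read after 30min at room temperature.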
On the technique in general: Quantitative high-throughput screening tests each substance at several concentrations.

Assay [2] is described as follows: Caspase-3/7 induction in HepG2 cells by small molecules, qHTS cell viability counter screen (AID 1346981). Also: series mostly up to about 92 µM; nearly all actives have a fitted effect of over 30% in size. Put shortly: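 Wild-type HepG2 cells (2,000/well) were allowed to settle for 5 hr at 37 C, 5% CO2, then dosed with compounds in DMSO by pin transfer. After 16 hr at 37 C, CellTiter-Fluor was added and fluorescence read 1 hr later.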
The target in assay [3] is Nuclear receptor subfamily 1 group I member 2 (Homo sapiens) (UniProt O75469). Kind of assay: Human pregnane X receptor (PXR) small molecule agonists, qHTS assay (AID 1346982). Also: nearly all actives have a fitted effect of over 35% in size. Also: potency is read from the fitted curve at half-maximal effect. In short, it runs like this:
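PXR-Luc HepG2 cells (CYP3A4 promoter-driven luciferase) were seeded in medium with 5% charcoal-stripped FBS, left 5 hr at 37 C, then exposed to compounds in DMSO for 24 hr. Luminescence was read after ONE-Glo addition.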

In assay [4] the target is Cytochrome P450 2D6 (Homo sapiens) (UniProt P10635). Put plainly: Cytochrome P450 Family 2 Subfamily D Member 6 (CYP2D6) small molecule antagonists: luciferase reporter qHTS assay (AID 1671196). Also: nearly all actives have a fitted effect of over 50% in size. Also: potency is read from the fitted curve at half-maximal effect. In short, it runs like this:
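CYP2D6 enzyme–substrate mix was held with compound for 10 min at room temperature, then NADPH regeneration solution was added and the reaction ran 1 h at room temperature. Luciferin product was detected by luminescence after 20 min with detection reagent.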
Background: In a reporter assay the amount or activity of a reporter protein is the signal.

Assay [5] has as its target Cytochrome P450 2C19 (Homo sapiens) (UniProt P33261). Put plainly: Cytochrome P450 Family 2 Subfamily C Member 19 (CYP2C19) small molecule antagonists: luciferase reporter qHTS assay (AID 1671197). Also: nearly all actives have a fitted effect of over 65% in size. Also: potency is read from the fitted curve at half-maximal effect. In short, it runs like this: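 Inhibition of CYP2C19 was scored from loss of luminescence in a P450-Glo proluciferin substrate assay, NADPH-started and run 1 h at 37C, with ketoconazole as positive control.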

The target of assay [6] is Cytochrome P450 2C9 (Homo sapiens) (UniProt P11712). Put plainly: Cytochrome P450 Family 2 Subfamily C Member 9 (CYP2C9) small molecule antagonists: luciferase reporter qHTS assay (AID 1671198). Also: nearly all actives have a fitted effect of over 50% in size. Also: potency is read from the fitted curve at half-maximal effect. In short, it runs like this:
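CYP2C9 activity was measured with a P450-Glo proluciferin substrate. Enzyme–substrate mix was held with compound for 10 min at room temperature, then NADPH regeneration solution was added for 1 h at 37C. Luciferin product was read as luminescence.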

Assay [7] deals with Cytochrome P450 1A2 (Homo sapiens) (UniProt P05177). Kind of assay: Cytochrome P450 Family 1 Subfamily A Member 2 (CYP1A2) small molecule antagonists: luciferase reporter qHTS assay (AID 1671199). Also: nearly all actives have a fitted effect of over 50% in size. Also: potency is read from the fitted curve at half-maximal effect. Put shortly: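 Human CYP1A2 activity measured with a P450-Glo proluciferin substrate; compounds in DMSO preincubated 10 min at room temperature with enzyme-substrate mix, then NADPH regeneration system added for 1 h. Luciferin detection reagent, 20 min, luminescence read.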

In assay [8] the target is Cytochrome P450 3A4 (Homo sapiens) (UniProt P08684). Put plainly: Cytochrome P450 Family 3 Subfamily A Member 4 (CYP3A4) small molecule antagonists: luciferase reporter qHTS assay (AID 1671201). Also: nearly all actives have a fitted effect of over 50% in size. Also: potency is read from the fitted curve at half-maximal effect. Put shortly:
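qHTS, 1536-well. CYP3A4 + proluciferin substrate, cpd 10 min RT → NADPH regen 1 h RT → detection reagent 20 min → luminescence (RLU). Ketoconazole positive control.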

The target in assay [9] is Voltage-gated inwardly rectifying potassium channel KCNH2 (Homo sapiens) (UniProt Q12809). Kind of assay: Human Ether-a-go-go-Related Gene (hERG) channel small molecule antagonists: fluorescence cell-based qHTS assay (AID 1671200). Put shortly:
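Fluorescence at 540 nm emission (480 nm excitation) was recorded kinetically for 2 min at 1-second intervals once the thallium-containing stimulus reached cells previously loaded with FluxOR II dye.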
For orientation: The hERG channel carries a current that helps repolarise heart muscle cells.

The target of assay [10] is Nuclear receptor subfamily 1 group I member 2 (Rattus norvegicus) (UniProt Q9R1A7). Kind of assay: Rat pregnane X receptor (rPXR) activation by small molecules, qHTS assay (AID 1346983). Also: nearly all actives have a fitted effect of over 20% in size. To be noted: rPXR luciferase reporter cells, One-Glo luminescence, 24 h; max activation: hits give high values. Put shortly:
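Cell-based rPXR luciferase reporter assay, 2,000 cells per well, rested 5hr at 37 C before compound addition in DMSO, then 24 hr at 37 C. One-Glo reagent was added and luminescence read after 30 min at room temperature.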

The target in assay [11] is Nuclear receptor subfamily 1 group I member 2 (Homo sapiens) (UniProt O75469). Kind of assay: CYP3A4 induction through human pregnane X receptor (PXR) by small molecules, qHTS assay (AID 1346984). Also: nearly all actives have a fitted effect of over 40% in size. Put shortly:
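DPX-2 cells (HepG2 co-transfected with PXR and CYP3A4 promoter-luciferase) treated with compounds 24 h at 37C; luciferin-IPA CYP3A4 substrate 3uM final added for 3 h, then One-Glo; luminescence read. qHTS format.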

Assay [12] shares this target. Kind of assay: Human pregnane X receptor (PXR) activation by small molecules, qHTS assay (AID 1346985). Also: nearly all actives have a fitted effect of over 40% in size. In short, it runs like this:
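DPX-2 cells (HepG2 co-transfected with a PXR response element and a CYP3A4-promoter luciferase construct) were seeded at 2,000 per well, rested 5 hr at 37C, then exposed to DMSO-dissolved compounds for 24 hr. Activation was read as luciferase luminescence.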
% is scaled to controls: 0 for no effect and ±100 for the full control effect.

Voltage-gated inwardly rectifying potassium channel KCNH2 (Homo sapiens), sequence (Q12809 whole entry, looked up): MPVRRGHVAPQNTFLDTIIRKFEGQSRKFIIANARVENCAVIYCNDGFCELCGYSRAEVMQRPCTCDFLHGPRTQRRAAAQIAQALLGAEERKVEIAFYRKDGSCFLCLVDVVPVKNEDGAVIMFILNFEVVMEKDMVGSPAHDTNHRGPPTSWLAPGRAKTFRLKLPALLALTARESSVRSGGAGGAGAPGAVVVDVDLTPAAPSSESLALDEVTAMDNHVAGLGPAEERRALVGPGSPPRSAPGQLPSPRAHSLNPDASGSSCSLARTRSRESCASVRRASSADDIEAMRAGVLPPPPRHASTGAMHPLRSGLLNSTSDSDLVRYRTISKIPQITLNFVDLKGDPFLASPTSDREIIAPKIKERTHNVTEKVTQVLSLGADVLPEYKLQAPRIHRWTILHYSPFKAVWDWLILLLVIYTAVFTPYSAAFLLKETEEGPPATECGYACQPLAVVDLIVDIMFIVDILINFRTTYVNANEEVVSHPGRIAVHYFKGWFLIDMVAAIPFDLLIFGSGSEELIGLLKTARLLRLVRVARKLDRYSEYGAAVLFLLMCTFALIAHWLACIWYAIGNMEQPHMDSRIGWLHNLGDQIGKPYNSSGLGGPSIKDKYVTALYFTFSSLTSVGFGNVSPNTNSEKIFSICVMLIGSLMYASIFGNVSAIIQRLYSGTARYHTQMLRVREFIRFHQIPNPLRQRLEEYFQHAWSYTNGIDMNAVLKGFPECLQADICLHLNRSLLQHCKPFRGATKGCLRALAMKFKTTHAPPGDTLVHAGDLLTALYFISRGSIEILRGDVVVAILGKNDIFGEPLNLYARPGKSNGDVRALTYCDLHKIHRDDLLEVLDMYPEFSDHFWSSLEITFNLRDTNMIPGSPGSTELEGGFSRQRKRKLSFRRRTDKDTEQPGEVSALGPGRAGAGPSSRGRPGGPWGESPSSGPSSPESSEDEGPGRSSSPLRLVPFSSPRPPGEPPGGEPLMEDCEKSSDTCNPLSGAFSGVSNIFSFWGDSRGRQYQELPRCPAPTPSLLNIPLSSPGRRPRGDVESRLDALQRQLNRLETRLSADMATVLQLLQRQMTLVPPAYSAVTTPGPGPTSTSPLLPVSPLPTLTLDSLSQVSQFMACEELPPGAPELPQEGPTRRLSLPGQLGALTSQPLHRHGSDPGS
Cytochrome P450 2C19 (Homo sapiens), sequence (P33261 whole entry, looked up): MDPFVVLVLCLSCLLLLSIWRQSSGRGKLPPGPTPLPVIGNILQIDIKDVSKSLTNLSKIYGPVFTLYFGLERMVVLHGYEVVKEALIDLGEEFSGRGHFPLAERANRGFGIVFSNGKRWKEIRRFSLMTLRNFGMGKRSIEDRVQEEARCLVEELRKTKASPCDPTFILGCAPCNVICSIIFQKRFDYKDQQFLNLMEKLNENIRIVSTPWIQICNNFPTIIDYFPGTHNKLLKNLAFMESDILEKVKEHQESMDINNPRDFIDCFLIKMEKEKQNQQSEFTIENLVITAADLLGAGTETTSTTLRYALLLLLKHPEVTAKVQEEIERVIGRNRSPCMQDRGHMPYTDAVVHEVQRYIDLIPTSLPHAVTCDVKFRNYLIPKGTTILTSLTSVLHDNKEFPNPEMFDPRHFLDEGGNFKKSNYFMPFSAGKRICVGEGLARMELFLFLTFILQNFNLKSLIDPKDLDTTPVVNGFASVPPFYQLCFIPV
Cytochrome P450 3A4 (Homo sapiens), sequence (P08684 whole entry, looked up): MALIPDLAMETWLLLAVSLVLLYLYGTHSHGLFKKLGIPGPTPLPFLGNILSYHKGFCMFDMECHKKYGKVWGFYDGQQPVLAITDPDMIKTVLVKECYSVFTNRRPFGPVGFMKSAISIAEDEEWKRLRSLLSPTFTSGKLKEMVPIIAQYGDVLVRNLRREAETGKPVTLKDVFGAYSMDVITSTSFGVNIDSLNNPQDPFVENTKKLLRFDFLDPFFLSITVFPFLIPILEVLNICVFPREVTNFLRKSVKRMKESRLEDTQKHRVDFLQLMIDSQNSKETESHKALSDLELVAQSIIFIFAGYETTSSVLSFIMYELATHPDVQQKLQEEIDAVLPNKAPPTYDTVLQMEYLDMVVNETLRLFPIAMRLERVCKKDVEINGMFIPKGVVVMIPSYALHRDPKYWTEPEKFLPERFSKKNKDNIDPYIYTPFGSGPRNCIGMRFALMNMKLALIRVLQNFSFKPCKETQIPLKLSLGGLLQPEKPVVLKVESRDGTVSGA
Cytochrome P450 2D6 (Homo sapiens), sequence (P10635 whole entry, looked up): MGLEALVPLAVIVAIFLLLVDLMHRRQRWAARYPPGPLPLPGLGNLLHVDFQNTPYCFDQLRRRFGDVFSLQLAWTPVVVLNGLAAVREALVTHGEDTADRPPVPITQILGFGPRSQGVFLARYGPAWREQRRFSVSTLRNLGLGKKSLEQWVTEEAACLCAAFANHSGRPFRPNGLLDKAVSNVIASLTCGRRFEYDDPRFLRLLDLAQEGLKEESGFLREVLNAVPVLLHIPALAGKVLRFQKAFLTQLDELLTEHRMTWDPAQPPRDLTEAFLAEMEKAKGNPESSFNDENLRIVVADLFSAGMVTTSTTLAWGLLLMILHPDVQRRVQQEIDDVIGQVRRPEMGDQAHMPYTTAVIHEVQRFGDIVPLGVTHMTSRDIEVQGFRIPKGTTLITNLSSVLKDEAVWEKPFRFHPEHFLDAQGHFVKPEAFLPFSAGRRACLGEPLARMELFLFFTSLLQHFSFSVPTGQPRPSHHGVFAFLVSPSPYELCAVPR
Cytochrome P450 2C9 (Homo sapiens), sequence (P11712 whole entry, looked up): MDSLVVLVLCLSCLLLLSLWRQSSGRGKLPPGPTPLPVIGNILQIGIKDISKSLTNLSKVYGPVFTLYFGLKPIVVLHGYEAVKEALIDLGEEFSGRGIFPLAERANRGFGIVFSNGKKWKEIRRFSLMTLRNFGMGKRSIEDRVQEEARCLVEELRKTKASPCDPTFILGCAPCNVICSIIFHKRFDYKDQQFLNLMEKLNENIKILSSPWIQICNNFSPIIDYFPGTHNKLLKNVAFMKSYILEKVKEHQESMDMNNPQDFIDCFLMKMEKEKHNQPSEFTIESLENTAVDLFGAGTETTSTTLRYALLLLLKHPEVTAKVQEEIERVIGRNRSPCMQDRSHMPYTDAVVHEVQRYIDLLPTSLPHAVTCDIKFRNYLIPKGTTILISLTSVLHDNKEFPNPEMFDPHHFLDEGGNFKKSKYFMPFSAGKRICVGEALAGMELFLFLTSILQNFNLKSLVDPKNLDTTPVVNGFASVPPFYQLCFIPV
Cytochrome P450 1A2 (Homo sapiens), sequence (P05177 whole entry, looked up): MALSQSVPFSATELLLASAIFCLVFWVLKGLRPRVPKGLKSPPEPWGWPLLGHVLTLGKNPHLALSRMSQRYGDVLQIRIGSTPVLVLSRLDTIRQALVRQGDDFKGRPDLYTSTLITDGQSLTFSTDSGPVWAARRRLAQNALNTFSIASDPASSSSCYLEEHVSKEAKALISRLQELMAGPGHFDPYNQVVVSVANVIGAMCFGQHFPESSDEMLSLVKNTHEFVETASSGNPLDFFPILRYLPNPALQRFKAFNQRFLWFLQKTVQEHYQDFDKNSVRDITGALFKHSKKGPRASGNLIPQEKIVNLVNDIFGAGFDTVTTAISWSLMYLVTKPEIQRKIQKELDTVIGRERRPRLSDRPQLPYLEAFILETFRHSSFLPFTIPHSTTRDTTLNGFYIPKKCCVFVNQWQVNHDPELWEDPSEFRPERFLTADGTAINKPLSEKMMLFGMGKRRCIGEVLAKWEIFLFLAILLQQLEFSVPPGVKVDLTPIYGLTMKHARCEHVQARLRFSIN
Nuclear receptor subfamily 1 group I member 2 (Homo sapiens), sequence (O75469 whole entry, looked up): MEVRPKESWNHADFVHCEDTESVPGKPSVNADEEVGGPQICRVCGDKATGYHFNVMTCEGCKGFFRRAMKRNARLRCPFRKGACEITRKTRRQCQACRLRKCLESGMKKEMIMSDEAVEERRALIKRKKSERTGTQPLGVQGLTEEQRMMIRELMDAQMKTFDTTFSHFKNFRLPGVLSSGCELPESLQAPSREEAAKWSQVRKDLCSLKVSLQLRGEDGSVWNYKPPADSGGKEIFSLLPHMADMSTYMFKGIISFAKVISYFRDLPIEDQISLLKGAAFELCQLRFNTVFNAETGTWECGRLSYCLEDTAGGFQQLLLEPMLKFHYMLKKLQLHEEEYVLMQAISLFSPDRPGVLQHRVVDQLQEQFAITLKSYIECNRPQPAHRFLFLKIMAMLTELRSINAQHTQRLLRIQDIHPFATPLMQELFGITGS
Nuclear receptor subfamily 1 group I member 2 (Rattus norvegicus), sequence (Q9R1A7 whole entry, looked up): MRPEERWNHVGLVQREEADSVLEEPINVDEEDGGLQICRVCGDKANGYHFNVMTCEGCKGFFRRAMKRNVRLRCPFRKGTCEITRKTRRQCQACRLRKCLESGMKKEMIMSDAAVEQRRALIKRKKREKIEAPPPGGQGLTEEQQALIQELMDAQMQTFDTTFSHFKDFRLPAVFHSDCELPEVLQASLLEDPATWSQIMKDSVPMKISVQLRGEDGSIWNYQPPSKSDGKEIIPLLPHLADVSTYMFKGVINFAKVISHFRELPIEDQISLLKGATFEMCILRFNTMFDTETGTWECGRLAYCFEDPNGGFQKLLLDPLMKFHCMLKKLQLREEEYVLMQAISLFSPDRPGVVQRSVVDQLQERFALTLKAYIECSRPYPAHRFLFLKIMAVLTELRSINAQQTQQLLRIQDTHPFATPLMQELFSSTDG

For `Cc1ccc(C=O)cc1`, the Potency entry in assay [1], in assay [2], in assay [3], in assay [4], in [5] and in [6] was “inactive” in each case. Also, the Potency entry in assay [7] and in [8] was “inactive” in each case.
As to `CC(C)(C)c1cc(CCC(=O)OCCSCCOC(=O)CCc2cc(C(C)(C)C)c(O)c(C(C)(C)C)c2)cc(C(C)(C)C)c1O`, the Potency result in [1], in assay [2], in [3], in assay [4] and in [9] was “inactive” each time. Also, the Potency is 8.71 µM (active) in [5], 2.19 µM (active) in [6] and 4.9 µM (active) in assay [8].
For the molecule `CC1=CC[C@@H](C(C)(C)O)CC1`, the Potency entry in [1], in [2], in assay [3], in assay [4], in [5] and in [6] was “inactive” each time. Also, the Potency result in [7], in assay [9] and in [8] was “inactive” throughout.
As to `C=C(C)C1CCC(C)CC1O` (stereo not drawn), the Potency entry in [1], in assay [2], in [3], in [4], in assay [5] and in [6] was “inactive” in each case. Also, the Potency result in assay [7], in assay [9] and in assay [8] was “inactive” each time.
For the molecule `c1ccc(-c2nc3ccccc3[nH]2)cc1`, the Potency entry in [1], in [2] and in [9] was “inactive” throughout. The Potency is 9.69 µM (active) in assay [3]; 31.7 µM (active) in assay [4]; 35.6 µM (active) in assay [5]; 35.6 µM (active) in [6]; 7.1 µM (active) in [7].
`CCCCCCCCCCCCCCCCC(C(=O)O)C(O)(CC(=O)O)C(=O)O` (stereo not drawn): the Potency result in assay [1], in [2], in [3], in assay [11], in assay [12] and in assay [5] was “inactive” throughout. Also, the Potency result in [6], in assay [9] and in assay [8] was “inactive” throughout. Besides, in assay [10], the max activation was -2.33%. Also, in assay [4], the Potency was 34.7 µM (active).
Take `Oc1ccc(Cl)cc1C1CCCC1`: the Potency entry in assay [1], in assay [2], in assay [4], in assay [9] and in assay [8] was “inactive” throughout. Moreover, the Potency in assay [3] is 68.6 µM (active); in assay [5], 8.94 µM (active); in assay [6], 28.3 µM (active); in [7], 22.4 µM (active).
As to `CC(C)=CCC[C@H](C)CC=O`, the Potency result in assay [1] and in [2] was “inactive” each time.
As for `NC(=O)C1CO1` (stereo not drawn), the Potency result in assay [1], in assay [2], in assay [3], in assay [4], in [5] and in [6] was “inactive” in each case. Besides, the Potency entry in assay [7], in [9] and in assay [8] was “inactive” in each case.
